# Measured values from PubChem BioAssay (NCI).
# This is part of a sample that, as a whole, favours compounds with a hit. Of some 79,000 tested, about 15% had one in any assay. Unmarked numbers belong to inactive results. The source made the active and inactive calls. No stated cut-off is given here; in the data, active means growth inhibition above about 70%; inactive means the rest.
# Legend:
# [1] = NCI Yeast Anticancer Drug Screen. Data for the rad50 strain (AID 155);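 further: 0% = growth of vehicle-only cultures of the same strain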; conditions: S. cerevisiae rad50 strain growth inhibition; at 50.0 µM; stronger effect = higher value
# In short: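 Compounds were tested on a yeast strain with an engineered DNA damage repair alteration; the reported value is growth inhibition normalised to vehicle treatment.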
# [2] = NCI Yeast Anticancer Drug Screen. Data for the mec2-1 strain (AID 157); conditions: S. cerevisiae mec2-1 strain, at 50.0 µM, stronger effect = higher value
# In short: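 Cells of the genetically defined mec2-1 yeast strain are incubated with test compound. Inhibition of growth is calculated against vehicle-treated controls.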
# [3] = NCI Yeast Anticancer Drug Screen. Data for the sgs1 mgt1 strain (AID 161);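 further: 0% = growth of cultures given vehicle only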; conditions: S. cerevisiae sgs1 mgt1 strain, at 50.0 µM, stronger effect = higher value
# In short: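 Inhibition of yeast growth, normalised to vehicle-treated controls, is reported for a strain bearing genetic alterations in DNA damage repair.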
# [4] = NCI Yeast Anticancer Drug Screen. Data for the cln2 rad14 strain (AID 165);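 further: 0% = growth equal to vehicle treated cultures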; conditions: S. cerevisiae cln2 rad14 strain, at 50.0 µM, stronger effect = higher value
# In short: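 The screen exposed genetically defined yeast (cln2 rad14) to test compounds and scored growth inhibition relative to vehicle-treated controls.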
# [5] = NCI Yeast Anticancer Drug Screen. Data for the bub3 strain (AID 167); conditions: S. cerevisiae bub3 mutant strain, at 50.0 µM, stronger effect = higher value
# In short: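 Growth of a checkpoint-deficient yeast mutant is measured after compound exposure. Values represent inhibition relative to vehicle.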
# [6] = NCI Yeast Anticancer Drug Screen. Data for the mlh1 rad18 strain (AID 175); conditions: S. cerevisiae mlh1 rad18 strain growth inhibition; at 50.0 µM; stronger effect = higher value
# In short: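 Compound-treated yeast growth, normalised to vehicle controls. Strain bears defined DNA repair mutations.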
Structure (SMILES),growth inhibition [1],growth inhibition [2],growth inhibition [3],growth inhibition [4],growth inhibition [5],growth inhibition [6]
O=C1NC(=O)c2ccccc2/C1=C/c1ccc2c(c1)OCO2,-16.6%,-8.25%,-13.3%,-32.5%,-2.6%,-26.6%
COc1ccc(CC(N)C(=O)N2CCCCC2)cc1 (stereo not given),8.45%,0.8%,13.2%,8.15%,8.4%,6.75%
N#CC(C(=N/NC(N)=S)/C(=N/NC(N)=S)C(C#N)c1ccc(Cl)cc1)c1ccc(Cl)cc1 (stereo not given),-16.9%,-19.8%,-23.9%,-6.85%,-4.95%,-13.1%
Nc1ccc(S(=O)(=O)CC(=O)N2CCOCC2)cc1,6.2%,-10.8%,8.3%,17.9%,4.95%,22.5%
COC(=O)C(=O)C(C(=O)C(=O)Nc1ccc(C)cc1C)c1nc2ccc(Cl)cc2[nH]c1=O (stereo not given),4.35%,-21.6%,9.2%,-23.6%,-22.4%,7.45%
COC(=O)c1ccc(NCC2=CC(=O)c3ccccc3C2=O)cc1,46.9%,38%,59%,48.4%,54%,88% (active)
CC(O)(CNS(=O)(=O)c1ccccc1)c1ccccc1 (stereo not given),14.2%,8.8%,0.6%,-36.9%,-31.2%,-16.6%
CN(C)C1C(=O)c2ccccc2C1=O,-34.6%,-27.6%,-29.5%,-5.1%,0.05%,-14.8%
O=[N+]([O-])c1ccc2nc[nH]c2c1,48.8%,4.9%,-6.4%,25.5%,-0.2%,43.1%
O=C(Oc1ccc2c(c1)CCN2C(=O)c1cc2c(cc1[N+](=O)[O-])OCO2)c1ccc2c(c1)OCO2,17.4%,7.2%,-2.3%,5.7%,-4.8%,11.2%
O=[N+]([O-])c1nccn1CCC[n+]1ccc2ccccc2c1,-25.4%,-7.7%,-8.6%,-2%,-13.8%,-17%
CN(C)CCCc1c2ccccc2nc2ccc(Cl)cc12,12.5%,4.5%,-10%,-2.65%,2.65%,26.5%
COc1ccc(-c2oc3cc(OC)ccc3c(=O)c2O)cc1,22.5%,25.4%,8.1%,-3.5%,-5.1%,8.25%
COc1cc2c(cc1N)-c1ccc(N)cc1C2O (stereo not given),7.55%,3.65%,-9.05%,17.3%,17.1%,1.05%
c1ccc2c3[n+](ccc2c1)CCC[n+]1ccc2ccccc2c1-3,75.1% (active),38%,85% (active),60%,18.3%,79% (active)
N=C1C=C/[N+](=C\C=CCO)C([O-])=N1,-18.2%,-20.6%,-35.3%,-2.55%,-43.4%,-3.2%
COc1ccc(NC=O)c(C)c1,-10.5%,-38.8%,-5.35%,-10.3%,28.6%,-29%
CC1CCCC1N (stereo not given),-13.7%,-12.5%,-24.5%,-27.1%,-5.85%,-7.5%
O=C(O)c1c(Cl)ccc([N+](=O)[O-])c1Cl,-4.45%,-24.2%,-8.95%,8.8%,-10.6%,-1.45%
CC(=O)Nc1cccc2[nH]c(=O)c3ccccc3c12,3.4%,-6.4%,-5.8%,-19.3%,-16.9%,4.55%
